Screening results deposited in PubChem BioAssay by Johns Hopkins Ion Channel Center.
Rows were chosen to be rich in hits. Some 2.3% of all compounds tested hit in one or more screens of this group.
TMEM16A inh: mouse TMEM16A channel inhibition, primary screen; AID 588511; normalized B-score (activity score, 25-100; higher = stronger inhibition) at 10 µM; HEK293 TMEM16A/YFP iodide influx fluorescence, ionomycin; Q8BHY3; 310,000 compounds, 1.2% hits;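 active = ratio plate-corrected score three or more library SD toward inhibition, starting fluorescence score within five deviations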;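 also: score derived from kinetic fluorescence span divided by baseline fluorescence per well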
CHT block: inhibitors of human choline transporter CHT; AID 488975; 310,000 compounds, 0.86% hits; CHT-expressing cells, membrane potential dye, choline response; stronger effect = lower value; B-score at 10 µM;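 active = B-score over 3 SD under the library average, and starting fluorescence ratio not unusually high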;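 also: choline stimulus applied at its EC90 after an EC20 pre-addition; B-score computed on integrated fluorescence ratio after choline addition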
Target sequence (Q9GZV3 whole entry, looked up): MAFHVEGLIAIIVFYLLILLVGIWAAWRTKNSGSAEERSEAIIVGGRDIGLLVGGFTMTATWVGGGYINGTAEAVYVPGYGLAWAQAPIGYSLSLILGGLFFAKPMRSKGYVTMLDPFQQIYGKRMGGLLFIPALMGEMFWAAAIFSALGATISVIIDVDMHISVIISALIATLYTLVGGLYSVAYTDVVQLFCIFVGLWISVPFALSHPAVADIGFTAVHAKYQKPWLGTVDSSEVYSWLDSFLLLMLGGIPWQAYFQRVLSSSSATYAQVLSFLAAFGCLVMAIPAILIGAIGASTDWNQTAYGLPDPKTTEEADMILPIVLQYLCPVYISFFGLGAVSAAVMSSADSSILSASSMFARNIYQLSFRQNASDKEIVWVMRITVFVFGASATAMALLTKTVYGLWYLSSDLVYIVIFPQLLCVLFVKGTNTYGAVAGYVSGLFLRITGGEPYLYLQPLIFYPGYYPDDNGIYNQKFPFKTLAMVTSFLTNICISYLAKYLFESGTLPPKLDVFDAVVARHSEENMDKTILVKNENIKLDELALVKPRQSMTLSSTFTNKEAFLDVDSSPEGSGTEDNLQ
CHT PAM: allosterically activates the human high affinity choline transporter | CHT-expressing cells, membrane potential dye, choline EC20; stronger effect = higher value; LV-AA mutant CHT in HEK293 cells | B-score at 10 µM | 310,000 compounds, 0.49% hits;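 active = initial fluorescence not abnormally high and integrated response B-score, plate-corrected, over 3 SD above library mean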
ANO1 activ: activates or potentiates the mouse TMEM16A chloride channel; Q8BHY3; HEK293 TMEM16A/YFP-H148Q/I152L, iodide quench fluorescence; stronger effect = lower value; B-score at 10 µM; 340,000 compounds, 0.3% hits;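 active = fluorescence-ratio B-score plate-corrected deviation score at least 3 library SD below zero, with starting fluorescence score within 5 deviations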;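 also: channel opened by trigger with iodide after compound preincubation; score built on the fluorescence ratio of max minus min over baseline; more negative score means more quench and so TMEM16A activation or potentiation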
CHT inh conf: confirmation of human choline transporter CHT inhibitors; shares compounds with CHT block; CHT-expressing cells, choline membrane potential dye; LV-to-AA substituted CHT, HEK293 cells; CHT activity remaining % of control (stronger effect = lower value), % at 10 µM; 2,400 compounds, 70% hits; AID 493221;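 active = choline transporter activity left, mean of duplicates at 10 µM, below buffer-only control mean minus 3 SD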;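 also: depolarization triggered by choline at its EC90 following an EC20 pre-addition; 0% = hemicholinium-3 full block and 100% = buffer-only control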
HEK293 CHT ctr: activity in parental HEK293 cells lacking CHT; membrane potential ratio readout (active if shifted either direction beyond buffer ±3SD; no single direction) at 10 µM; membrane potential dye, choline response; active = decrease or increase beyond buffer ±3SD; 2,400 compounds, 4% hits; shares compounds with CHT block;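 also: parental cells lack the transporter so any hit is non-specific; ratio is peak minus trough fluorescence over baseline after EC90 choline challenge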
TMEM16A reconf: re-confirmation of mouse TMEM16A chloride channel inhibitors. shares compounds with TMEM16A inh. HEK293 TMEM16A/YFP-H148Q, iodide quench fluorescence; ionomycin added to raise cell calcium. inhibition, % at 10 µM. 2,300 compounds, 39% hits. AID 652189;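 active = mean duplicate percent inhibition, scaled so buffer wells are 0 and the reference blocker 100, over three buffer SD above buffer mean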
TMEM16A Ca cntr: calcium mobilization counter-screen hit for TMEM16A inhibitor series. calcium response (% of ionomycin), % at 10 µM. AID 652231. shares compounds with TMEM16A inh. TMEM16A/YFP HEK293, Fluo4 calcium mobilization. 2,300 compounds, 2% hits;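 active = duplicate-averaged calcium signal over 20% of the ionomycin maximum, relative to buffer baseline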;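 also: each well's signal is peak minus trough fluorescence divided by its pre-addition baseline; 0% = buffer wells and 100% = ionomycin wells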
YFP-HEK293 quench: acts in parental YFP-HEK293 cells lacking TMEM16A, counter-screen; shares compounds with TMEM16A inh; iodide YFP quench, ionomycin; 2,300 tested, under 10 active; AID 652233; YFP ratio F(max-min)/F0 at 10 µM;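 active = yellow fluorescent protein signal ratio exceeding the buffer control mean by over 5 SD of those controls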;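 also: ratio is mean of duplicate wells from kinetic YFP trace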
ClC-1 inh: selectivity of TMEM16A inhibitors: inhibition of rat ClC-1 chloride channel | shares compounds with TMEM16A inh | ratio percent, % at 10 µM | AID 652236 | 2,300 tested, under 10 active | CHO ClC-1-YFP, iodide influx fluorescence quench; iodide control reads 0, buffer control 100;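 active = duplicate-mean ratio percent above the mean of iodide-only control wells, which defines zero, plus 5 of their SD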;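 also: higher percent means stronger block of ClC-1 iodide influx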
* hit, by the source's call; i = inactive; . = not tested or not shown.

SMILES | TMEM16A inh | CHT block | CHT PAM | ANO1 activ | CHT inh conf | HEK293 CHT ctr | TMEM16A reconf | TMEM16A Ca cntr | YFP-HEK293 quench | ClC-1 inh
CCCCN(C(=O)c1ccc(S(=O)(=O)N(C)C)cc1)c1ccccc1 | i | i | i | i | . | . | . | . | . | .
CCN(c1cccc(C(F)(F)F)c1)S(=O)(=O)c1ccc2c(c1)CCN2C(C)=O | 25* | i | i | . | . | . | 18%* | i | -0.86 | -6
Cc1ccc(S(=O)(=O)N2CCC(C(=O)N3Cc4ccccc4C3)CC2)cc1 | i | i | i | i | . | . | . | . | . | .
N#CC1=C(SCC(=O)NC2CC2)NC(=O)C(C#N)C12CCCCC2 (stereo unspecified) | i | i | i | i | . | . | . | . | . | .
C[C@H](NC(=O)OC(C)(C)C)c1nnc(SCC(=O)c2ccc(Cl)cc2)o1 | 100* | -5.3* | i | i | 69%* | i | i | i | -0.91 | -7
CCOC(=O)CC1CCCCN1C(=O)c1cc(COc2cccc3cnccc23)on1 (stereo unspecified) | 25* | -5.4* | i | i | 69%* | i | 46%* | i | -1.1 | -18
O=c1c2cc(Br)ccc2nc(-c2ccc(Cl)cc2)n1O | 25* | -6.1* | i | i | 41%* | i | 39%* | 110%* | -0.87 | -6
CCc1nnc(NC(=O)CSc2nnc(-c3ccccc3OC)n2-c2ccccc2)s1 | 25* | -5.5* | i | i | 41%* | i | i | i | -1.1 | -10
CC1CCN(C(=O)CSCC(=O)Nc2nc(-c3cccs3)cs2)CC1 | 100* | -5.3* | i | i | i | i | i | i | -1 | -16
C=CCNC(=O)c1onc(CSc2ccc(C(C)C)cc2)c1C(=O)O | 25* | -5.2* | i | i | 61%* | i | i | i | -1 | -16
CCCCc1cc2c(c(NC(=O)CC)n1)c(=O)oc1ccccc12 | . | . | . | i | . | . | . | . | . | .
CCOc1ccc(CCNC(=O)CSc2nnnn2C)cc1OCC | i | i | i | i | . | . | . | . | . | .
COc1cccc(CN(C)C(=O)c2cc(COc3ccc4ncccc4c3)on2)c1 | 25* | -6* | i | i | i | i | 38%* | i | -0.98 | -34
CCCc1cc(C(=O)NNC(=S)NCc2ccccc2)cs1 | 100* | -8.2* | i | i | 54%* | i | i | i | -1.1 | 0
Cc1ccc(S(=O)(=O)N/N=C/c2cc(Br)ccc2O)cc1 | 100* | -5.6* | i | i | 67%* | i | 20%* | i | -0.89 | -12
O=C(O)c1cccc(NC(=S)NC(NC(=O)c2ccco2)C(Cl)(Cl)Cl)c1 (stereo unspecified) | i | i | i | i | . | . | . | . | . | .
O=C(Nc1cc(S(=O)(=O)N2CCCCC2)ccc1O)c1ccccc1NS(=O)(=O)c1ccc(F)cc1 | 100* | -5.4* | i | i | 27%* | i | 68%* | i | -1 | -18
C/C(=N\NC(=O)c1nn(C)cc1Br)c1cccc(NC(=O)C2CCCC2)c1 | i | i | i | i | . | . | . | . | . | .
CCn1c(N2CCN(S(=O)(=O)c3ccc(F)cc3)CC2)nc2ccccc21 | i | i | i | i | . | . | . | . | . | .
CN(C)S(=O)(=O)c1cccc(C(=O)NC2CCCc3ccccc32)c1 (stereo unspecified) | i | i | i | i | . | . | . | . | . | .
